This passage reports activity results from PubChem BioAssay.

Assay [1] addresses Tumor necrosis factor receptor superfamily member 10B (Homo sapiens) (UniProt O14763). In words: caspase-8 TRAIL sensitization, hit retest, confirmation, cell-based, NB7+caspase-8, with/without TRAIL, luminescence panel (AID 651596). The note with it: NB7 neuroblastoma + caspase-8, TRAIL sensitization, luminescence viability, with TRAIL, mean of runs, at 10 µM, stronger effect = higher value.

Experiment in assay [2]: as above
The note with it: NB7 neuroblastoma + caspase-8, without TRAIL, luminescence viability, without TRAIL, mean of runs, at 10 µM.

Sequence of Tumor necrosis factor receptor superfamily member 10B (Homo sapiens) (O14763 whole entry, looked up): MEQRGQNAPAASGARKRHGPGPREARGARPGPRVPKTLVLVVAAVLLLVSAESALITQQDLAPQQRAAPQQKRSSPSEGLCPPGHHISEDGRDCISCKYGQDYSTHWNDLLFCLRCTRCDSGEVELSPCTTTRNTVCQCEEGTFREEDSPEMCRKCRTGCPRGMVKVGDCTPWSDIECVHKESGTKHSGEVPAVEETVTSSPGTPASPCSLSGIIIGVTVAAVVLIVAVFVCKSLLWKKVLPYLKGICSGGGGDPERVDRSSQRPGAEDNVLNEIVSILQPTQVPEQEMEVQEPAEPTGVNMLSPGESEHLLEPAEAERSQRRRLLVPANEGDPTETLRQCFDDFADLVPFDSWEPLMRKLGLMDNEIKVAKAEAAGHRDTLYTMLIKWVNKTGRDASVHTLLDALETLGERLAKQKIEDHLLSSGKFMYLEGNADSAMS

On to `COc1ccc(C(=O)Nc2cccc(/C=C/c3nc4ccccc4c(=O)[nH]3)c2)cc1`, for which the activity in assay [1] worked out at 73.5%; in assay [2], 60.9%.
As to `N/C(=N\OC(=O)c1ccc([N+](=O)[O-])cc1Cl)c1ccccn1`, the activity in assay [1] came to 90.2%; in assay [2] it was 87.3%.
In the case of `Oc1ccccc1-c1cc(-c2ccccc2)no1`, the activity turned out to be 46.3% in assay [1] and 37.7% in assay [2].
`CC(=O)c1ccc(NC(=O)Nc2ccccc2)cc1`: the activity in assay [1] was 65.2%; in assay [2], 68.3%.
For `O=[N+]([O-])c1ccc(/C=C/c2ccc3ccccc3n2)cc1`, the activity in assay [1] is 70.2%; in assay [2] it was 68.5%.
On the same counts, the results for `CN(C)c1cccc(C(=O)N/N=C/c2ccccc2F)c1` are 82.8% and 73.2%.
On the same counts, the results for `COc1ccc2nc(N3C(=O)CNC3=S)sc2c1` are 51.8% and 49.4%.
On the same counts, the results for `N#Cc1c(C#N)c(SSc2c(C#N)c(C#N)c(N)n2-c2ccccc2)n(-c2ccccc2)c1N` are -0.075% and 72.1%.
As for `c1ccc2nc(-c3ccc(N4CCOCC4)cc3)ccc2c1`, the figures for the activity in assay [1] and in assay [2] were 72.2% and 69%, respectively.
As to `COC(=O)c1ccc(NC(=O)C(=O)c2cccn2C)cc1`, the values for the activity in assay [1] and in assay [2] were 59.5% and 51.2%, respectively.
On the same counts, the results for `Cc1nc(-c2ccc(NC(=O)c3ccc(Br)o3)cc2)cs1` are 68.5% and 67.5%.
Consider `C#Cc1ccc(NC(=O)C2(C)CCN2C(=O)CC(c2ccccc2)c2ccccc2)cc1` (centres undefined), for which the activity in assay [1] was found to be 94.4%; in assay [2], 89%.
The corresponding values for `Nc1nccc(-c2cc(-c3ccc(Cl)cc3Cl)no2)n1` are 62.4% and 56.9%.
With `Cc1nc2sc(-c3ccccc3)cc2c(=O)n1N`, the activity in assay [1] was determined as 59.7%; in assay [2], 44.8%.
For `CNS(=O)(=O)c1cccc(C(=O)OCC(=O)c2cc(C)n(CC3CCCO3)c2C)c1` (centres undefined), the activity came out at 77.7% in assay [1] and 67% in assay [2].
As to `Fc1cccc(C2NN=C(c3ccccc3)S2)c1` (centres undefined), the activity amounted to 58.6% in assay [1] and 58.5% in assay [2].
On the same counts, the results for `O=C(Nc1ccc(N2CCCCC2)cc1)c1ccccc1` are 69.6% and 58.5%.
The corresponding values for `COc1ccc(C=C2OC(=O)C(C(C)=O)=C2O)cc1` are 90.4% and 89%.
In the case of `CCc1ccc([C@H]2[C@@H]3C(=O)C[C@@H]4C(=O)N(c5ccccc5)C(=O)[C@@H]4[C@@H]3CN2S(=O)(=O)c2ccc(C)cc2)cc1`, the activity is -4.35% in assay [1] and -7.2% in assay [2].
The corresponding values for `CN(C(=S)NC(=O)c1ccc(Cl)cc1)C1CCCCC1` are 40.6% and 60%.
On to `c1ccc(-c2ccc(-c3cn4c(n3)CCC4)cc2)cc1`, for which the values for the activity in assay [1] and in assay [2] were 62.8% and 67.6%, respectively.
For the molecule `COc1ccc(-c2cc(-c3ccccc3)c(C#N)c(S(C)=O)n2)cc1` (centres undefined), the values for the activity in assay [1] and in assay [2] were 95.2% and 99.2%, respectively.
The corresponding values for `OCC1OC(n2cnc3c(NCc4ccco4)ncnc32)C(O)C1O` (centres undefined) are 46.1% and 54.3%.
`Cc1ccc(-c2nnc(NC(=O)c3ccco3)o2)c(C)c1`: the results for the activity in assay [1] and in assay [2] were 70.7% and 58.6%, respectively.
As for `COc1ccc2nc(Nc3nc(-c4cc5ccccc5oc4=O)cs3)sc2c1`, the activity in assay [1] was found to be 50.4%; in assay [2] it was 47.4%.
Regarding `CCN(Cc1ccccc1)S(=O)(=O)c1ccc(C(=O)N(CCCN(C)C)c2nc3cc(C)cc(C)c3s2)cc1`, the figures for the activity in assay [1] and in assay [2] were 23.3% and -11.7%, respectively.
The corresponding values for `C(/C=C/c1ccccn1)=C\c1ccccc1` are 7.58% and 14.6%.
As for `CNc1ncnc(Sc2nc(N)nc3nc[nH]c23)c1[N+](=O)[O-]`, the activity in assay [1] was 72%; in assay [2], 77.6%.
Consider `Nc1c(-c2cccs2)cnc2c(-c3ccc(F)cc3)cnn12`, for which the figures for the activity in assay [1] and in assay [2] were 57.5% and 48.8%, respectively.
Take `Cc1ccc(C(=O)N/C(=C\c2ccc(-c3ccccc3[N+](=O)[O-])o2)C(=O)NCCCN2CCOCC2)cc1`: the activity was 24.6% in assay [1] and 48.9% in assay [2].
On the same counts, the results for `Cc1ccc(S(=O)(=O)n2ccc3c(OCCOCCNCc4ccc(F)cc4)cccc32)cc1` are 15.8% and 26.4%.
Take `CCn1cc(C(=O)NCC(OC)OC)c(=O)c2cc(S(=O)(=O)N3CCC(C)CC3)ccc21`: the activity came out at 57.3% in assay [1] and 64.5% in assay [2].
Take `Clc1ccc(-n2ncc3c(N4CCCCCC4)ncnc32)cc1`: the figures for the activity in assay [1] and in assay [2] were 78% and 74.8%, respectively.
The corresponding values for `C[C@H](CO)N1C[C@H](C)[C@@H](CN(C)C(=O)NC2CCCCC2)Oc2c(NS(=O)(=O)c3ccccc3)cccc2C1=O` are -8.07% and 1.05%.
`CNC[C@@H](CC1CCCCC1)NC[C@H](CC(C)C)NCCc1cccc(C(F)(F)F)c1`: the activity is 99.4% in assay [1] and 99.7% in assay [2].
On to `O=C(Cn1ncc(Cl)c(Cl)c1=O)NCC1CCCCC1`, for which the activity in assay [1] came to 98.9%; in assay [2], 99.1%.
On the same counts, the results for `O=C(Nc1ccc(F)cc1)c1nc(S(=O)(=O)Cc2ccccc2)ncc1Cl` are 57% and 94.9%.
For `CCc1nnc(NC(=O)CSc2nc3c(cc2C#N)CCC3)s1`, the results for the activity in assay [1] and in assay [2] were 73.7% and 70.8%, respectively.
Regarding `Cc1cccc(-n2ncc3c(N4CCC(C)CC4)ncnc32)c1`, the activity in assay [1] was 44.7%; in assay [2], 34.7%.
Consider `CC(=O)Nc1sc(C)c(C)c1C(=O)OCC(=O)N(CC(C)C)c1c(N)n(Cc2ccccc2)c(=O)[nH]c1=O`, for which the values for the activity in assay [1] and in assay [2] were 97.5% and 98.9%, respectively.
On the same counts, the results for `C(=N\NC1=Nc2cccc3cccc1c23)/c1ccccc1` are 34.3% and 14.2%.
With `COc1ccc(C(=O)Nc2ccc3[nH]ncc3c2)cc1`, the activity was 78.3% in assay [1] and 77.1% in assay [2].
As to `CCOc1cccc2cc(-c3nnc(NCc4ccco4)s3)c(=O)oc12`, the activity was -11.9% in assay [1] and -7.67% in assay [2].
`CN(C)C(=O)N1CCN(c2nc(-c3ccccc3)cs2)CC1`: the activity in assay [1] is 43.7%; in assay [2], 48.5%.
Take `O=C(Nc1nc2c(s1)CCCC2)c1ccc(Br)o1`: the values for the activity in assay [1] and in assay [2] were 73.7% and 88.6%, respectively.
As for `Cc1ccc(-c2nc3ccccc3[nH]2)s1`, the activity turned out to be 58.9% in assay [1] and 58.2% in assay [2].
For the molecule `O=C(Nc1ccc(N2CCN(C(=O)c3ccccc3)CC2)cc1)c1ccc([N+](=O)[O-])o1`, the figures for the activity in assay [1] and in assay [2] were 89% and 99.3%, respectively.
